# Tested on: Plasmodium falciparum
# Experiment: GSK_TCMDC: Inhibition of Plasmodium falciparum 3D7 in whole red blood cells, using parasite LDH activity as an index of growth. Test compounds present at 2uM
# Format: functional
row,Structure (SMILES),Inhibition
1,COc1ccc(CCN(C)CCCN2CCC(NC(=O)c3cccc4c(=O)c5ccccc5[nH]c34)CC2)cc1OC.O=C(O)C(=O)O,99%
2,COc1ccc(CN2CCC(CNC(C)c3cccc4ccccc34)CC2)cc1.O=C(O)C(F)(F)F (centres undefined),100%
3,COC(=O)c1cc(NC(=O)Nc2ccc(Cn3ncc(N4CCCNCC4)c(Cl)c3=O)cc2)cc(C(=O)OC)c1.O=C(O)C(F)(F)F,96%
4,Cc1cc(N2CCCC2)nc(Nc2ccc(NC(=O)c3ccccc3C)cc2)n1,100%
5,CCc1ccc(S(=O)(=O)Nc2ccc(CCN(C)C3CCN(C)CC3)cc2)cc1,86%
6,CCc1ccccc1N1CCN(CCCC(=O)c2ccc(NC(=O)c3ccc(Cl)cc3)cc2)CC1,90%
7,Fc1ccccc1C=NN=c1cc[nH]c2ccccc12,94%
8,COc1ccc(S(=O)(=O)NCCCC2CCN(CCCCCNC(=O)C=Cc3ccc(Cl)c(Cl)c3)CC2)cc1,85%
9,O=C(/C=C/c1ccccc1Cl)NC1CCC(CN2CCC(c3c[nH]c4ccncc34)CC2)CC1 (centres undefined),100%
10,Oc1ccc2ccccc2c1C=NNc1nc(=Nc2ccccc2)nc(N2CCOCC2)[nH]1,100%
11,C=CC(=O)Nc1ccc(Cl)cc1C(O)c1ccccc1 (centres undefined),100%
12,CCCn1cnc2cc(C(=O)Nc3ccc(-c4cccc(CN(C)C)c4)cc3)ccc2c1=O,95%
13,COc1cccc(-n2ncc3c(N/N=C/c4ccc(CN(C)CCN(C)C)cc4)ncnc32)c1,100%
14,Cc1ccc(NC(=O)c2ccc(NCCCN3CC(C)CC(C)C3)c([N+](=O)[O-])c2)cc1F (centres undefined),100%

# From ChEMBL document CHEMBL1157539, “Thousands of chemical starting points for antimalarial lead identification” (Nature, 2010)
